PubChem BioAssay AID463173 (ICCB-Longwood Screening Facility, Harvard Medical School, 2010)
In all, about 52,000 compounds went through this assay and about 4,300 (8.3%) were called active. The list comes from a sample in which actives are over-represented; it also holds similar structures and randomly drawn compounds. Unmarked numbers belong to inactive results. No stated cut-off is given here; in the data, active means survival mostly below about 52% (no sharp cut-off); inactive means mostly above about 56%.

system: DeltatarO mutant; experiment: S. aureus survival, RN4220 and DeltatarO strains – OD600, teichoic acid synthesis inhibitors, primary screen (AID 463173); conditions: S. aureus RN4220 wild type/DeltatarO growth, OD600, 18 h, hits give low values, screened at 18.75 µg/mL (by protocol)

SMILES | survival
C=CCNc1nc(C(C)C)nc2c1nnn2Cc1ccccc1 | 86%
Cc1cn(C)c(CC(=O)Nc2cccc(Cl)c2C)c1C(=O)O | 99%
CCc1ccc(CNC(=O)c2cc3c(s2)-c2ccccc2OC3)cc1 | 61%
COC(=O)c1c(NC(=O)c2cccs2)sc2c1C(C(=O)OC)CC2 (stereo not given) | 94%
O=S(=O)(c1ccc(C2CCCCC2)cc1)N1CCN(c2ccc(Cl)c(Cl)c2)CC1 | 54% (active)
Cc1ccccc1Cn1ccn(-c2ccc(F)c(F)c2)c(=O)c1=O | 76%
Cc1ccc(-c2noc(-c3ccc(N4CCN(C)CC4)c([N+](=O)[O-])c3)n2)cc1 | 85%
N#C/C(=C\c1ccc(OCc2ccc(Cl)cc2Cl)cc1)c1nc2ccccc2[nH]1 | 103%
CCN(CC)c1ccc(-n2nc3cc(C)c(NC(=O)c4ccccc4C)cc3n2)c(C)c1 | 73%
CCCN(CCC)c1cc(C)nc2nc(-c3ccc(Cl)cc3)nn12 | 52%
O=C(NC1CCCCCC1)c1ccc2c(c1)sc1nc(-c3ccccc3)cn12 | 55%
CCOc1ccc(NC(=O)CN(c2ccc(Cl)cc2C)S(=O)(=O)c2ccccc2)cc1 | 45% (active)
CC(C)(C)OC(=O)N1CCC(c2c(C(=O)NCCN3CCOCC3)cnn2-c2ccc(F)cc2)CC1 | 73%
CCCCCN1C(C(=O)c2ccccc2)=C(NC(=O)c2ccc(OC)cc2)c2ccccc2S1(=O)=O | 57%
Cc1cc(N2CCCCC2)nc2ccc(NC(=O)/C=C/c3ccc(OC(C)C)cc3)cc12 | 50%
CCC(C)NC(=O)C1CCN(S(=O)(=O)c2ccc3c(ccn3CC)c2)CC1 (stereo not given) | 8% (active)
Cc1cc(-n2c(C)nc3ccccc3c2=O)ccc1NC(=O)c1ccc([N+](=O)[O-])cc1 | 83%
CSc1nnc2[nH]c(=O)cc(C)n12 | 69%
COCCNC(=O)CSc1nc(-c2ccc(F)cc2)[nH]c1-c1ccc(Cl)cc1 | 71%
COC(=O)Nc1c(-c2ccccc2)nc2ccc(C)cn12 | 74%
Cc1cc(C)nc(N(C#N)Cc2ccccc2)n1 | 100%
O=C(Oc1ccccc1-c1nc(-c2ccccc2)no1)c1ccccc1 | 85%
COc1ccc(CCNC(=O)c2cnn(-c3cccc(C)c3)c2C2CCN(C(=O)OC(C)(C)C)CC2)cc1OC | 67%
Cc1ccc(C)c(C(=O)N2CCC(c3nc4c(nnn4Cc4ccccc4)c(=O)[nH]3)CC2)c1 | 39% (active)
O=C(CCS(=O)(=O)c1cc2c(cc1Cl)NC(=O)CO2)NCc1ccccc1 | 106%

SMILES | survival
O=C(Nc1cccc(-c2nc3ncccc3o2)c1)c1ccc(-c2cccc(Cl)c2Cl)o1 | 79%
O=C(NCCc1ccccc1)c1ccc2c(c1)N(Cc1ccc(F)cc1)C(=O)CS2 | 74%
Cc1ccc(NC(c2cccc(Cl)c2)c2nnc(-c3ccccc3)o2)cc1F (stereo not given) | 99%
Cc1ccc(NC(=O)CCCc2nc(-c3ccco3)no2)cc1Cl | 80%
COC(=O)c1sc(-c2ccccc2)cc1NC(=O)c1cccc(Cl)c1 | 34% (active)
CCOc1ccc(NC(=O)CSc2nc3c(oc4ccccc43)c(=O)n2-c2ccccc2C)cc1 | 79%
CCOc1ccc(NS(=O)(=O)c2ccc3[nH]cc(C(=O)NC4CCCC4)c(=O)c3c2)cc1 | 39% (active)
Cc1ccc(CN2c3ccccc3-c3nc(SCC(=O)NCc4ccccc4)ncc3S2(=O)=O)cc1 | 17% (active)
COc1ccc2oc(=O)cc(CN3CCN(Cc4ccccc4)CC3)c2c1 | 83%
Cc1ccc(Nc2c(-c3ccccn3)nc3ccc(Br)cn23)cc1 | 72%
CCOC(=O)c1cnc(NCc2ccccc2OC)c2ccccc12 | 89%
COc1cc(Cl)c(S(=O)(=O)N2CCN(c3c(C)cccc3C)CC2)cc1Cl | 69%
CCOc1c(Br)cc(C2CC(=O)Nc3cc4c(cc32)OCO4)cc1OC (stereo not given) | 127%
Cn1cnc2c(=O)oc3ccc(S(=O)(=O)N4CCN(c5ccccc5)CC4)cc3c21 | 77%
CCOc1ccc(CCNC(=O)Cn2nc(C)c3c(C)n(-c4ccccc4)nc3c2=O)cc1OCC | 25% (active)
COc1ccc(S(=O)(=O)c2cn(C)c3cc(N4CCOCC4)c(F)cc3c2=O)cc1 | 96%
Cc1ccccc1-n1nc(CO)c(C(=O)NCc2cccs2)n1 | 79%
COCCCNC(=O)CSc1nc2cc3c(cc2c(=O)n1CCCCCC(=O)NCc1ccc(OC)cc1)OCO3 | 6% (active)
CC(C)S(=O)(=O)c1oc(-c2cccs2)nc1S(=O)(=O)c1ccc(F)cc1 | 9% (active)
Cc1ccc(OC(=O)c2ccco2)cc1C | 61%
CC(NC(=O)c1nn(C)c2c1CSc1ccccc1-2)c1ccccc1 (stereo not given) | 76%
COc1cccc(CNC(=O)c2oc3c(c2C)-c2nn(Cc4cccc(Cl)c4)cc2CC3)c1 | 76%
COc1ccc2c(Sc3ccc(Cl)cc3)c(C(=O)N3CCC(C)CC3)[nH]c2c1 | 64%
Cc1nc2c3ccccc3nc(NNC(=O)CCC(=O)N3CCN(c4cc(Cl)ccc4C)CC3)n2n1 | 55% (active)
COc1cc(Cl)c(S(=O)(=O)NCCc2c(C)[nH]c3c(C)cccc23)cc1Cl | 57%

SMILES | survival
CS(=O)(=O)N1CCC(c2nc(-c3ccc(S(=O)(=O)NCC4CCCO4)cc3)no2)CC1 (stereo not given) | 85%
C=CCc1c(C)[nH]c2ccccc2c1=O | 98%
Cc1ccc(/C=C(\C#N)c2nc3ccccc3c(=O)[nH]2)cc1 | 93%
Cc1ccc(-n2ncc3c(N(CC(C)C)CC(C)C)ncnc32)c(C)c1 | 78%
Cc1cc(Nc2cccc(Cl)c2)nc2ccc(NC(=O)Cc3ccc(Cl)cc3)cc12 | 105%
O=C(COc1ccc(Cl)cc1)Nc1ccc(O)c(-c2nc3ccccc3s2)c1 | 94%
CCc1nn2c(=O)cc(COC(=O)c3ccccc3NC(=O)c3ccc(C(C)(C)C)cc3)nc2s1 | 91%
CCOc1ccccc1NC(=O)c1ccc2c(c1)CCN2S(C)(=O)=O | 75%
O=C(CCSCc1ccc(Cl)cc1)N1CCN(c2ccccc2F)CC1 | 77%
Cc1cccc(N(C)C(=O)Cn2cnc3nc4c(cc3c2=O)CCCC4)c1 | 17% (active)
COc1ccc(OC)c(-n2c(=O)[nH]c3cc(C(=O)NCCc4ccc(OC)c(OC)c4)ccc3c2=O)c1 | 76%
CCc1ccc(NC(=O)Cn2ccn(-c3ccc(OC)cc3)c(=O)c2=O)cc1 | 67%
CCOc1ccc(CC(=O)NCCc2csc(-c3ccc(Cl)cc3)n2)cc1 | 67%
CCOC(=O)c1ccc(NC(=O)CCc2c(C)nc3c(-c4ccc(F)cc4)c(C)nn3c2C)cc1 | 61%
COc1ccc(N(C)C(=O)Cn2cc(S(=O)(=O)N3CCN(c4ccccc4F)CC3)c3ccccc3c2=O)c(OC)c1 | 97%
COc1ccc(NC(=O)C2=C(C)Nc3ncnn3C2c2ccc(O)cc2)cc1 (stereo not given) | 101%
CCc1ccc(NC(=O)Cn2nnc(C(=O)NCCc3ccccc3)c2N)cc1 | 99%
CCOc1ccc(NC(=O)CC2C(=O)N(c3ccccc3)C(=O)N2Cc2cccc(OC)c2)cc1 (stereo not given) | 102%
Cc1ccc(Cl)cc1NC(=O)c1oc2ccc(S(=O)(=O)N3CCCCC3)cc2c1C | 74%
CCc1nn(CC(=O)NC(C)CC)c(=O)c2cc3c(OC)cccc3n12 (stereo not given) | 128%
Cc1cc(C)n(-c2nc3ccccc3nc2N2CCN(c3cccc(C)c3C)CC2)n1 | -6% (active)
C#CCOc1c(Br)cc(C2C(C(=O)OC)=C(C)NC3=C2C(=O)c2ccccc23)cc1OCC (stereo not given) | 62%
CC(C)CCOc1ccc(C2N=C(N)Nc3nc4ccccc4n32)cc1 (stereo not given) | -3% (active)
Clc1ccc(CSc2nc3ncccc3[nH]2)cc1 | 71%
CC(=O)N1CCc2cc(S(=O)(=O)NC(CC(C)C)C(=O)NCCc3ccccc3)ccc21 (stereo not given) | 78%

SMILES | survival
O=C(Cc1ccccc1)Nc1c(C(=O)c2ccccc2)oc2ccccc12 | 3% (active)
COc1ccc(-c2noc(CNS(=O)(=O)c3ccc(Br)cc3)n2)cc1OC | 70%
CCc1cccc(C)c1NC(=O)COCc1cc(-c2ccc3c(c2)OCO3)on1 | 101%
Cc1nn2c(C)c(C(=O)NCC(C)c3ccccc3)cnc2c1-c1ccccc1 (stereo not given) | 101%
CCc1ccc(-n2nc(C)c3c(C(=O)Nc4cccc(C(F)(F)F)c4)cc(C)nc32)cc1 | 20% (active)
CCOC(=O)c1ccc(NC(=O)Nc2cccc(OCc3cc(=O)n4ccc(C)cc4n3)c2)cc1 | 68%
COc1ccc(CNC(=O)CSc2c3c(nc4ccc(Cl)cc24)CCCC3)cc1 | 77%
Cc1ccc2oc(-c3cccc(NC(=O)c4sc5c([N+](=O)[O-])cccc5c4Cl)c3)nc2c1 | 67%
O=c1c2oc3ccccc3c2n(Cc2cccc(F)c2)c(=O)n1Cc1ccco1 | 75%
CN(C(=O)c1nn(C)c2c1CS(=O)(=O)c1ccccc1-2)c1cccc(Cl)c1 | 64%
Cc1ccc(CN(C(=O)COc2ccccc2[N+](=O)[O-])c2ccccn2)o1 | 69%
Cc1ccc(Cc2nc3ccccc3nc2SCC(=O)Nc2cccc(C(F)(F)F)c2)cc1 | 67%
Cc1ccc(OCCCSc2nc(-c3ccc(C(C)(C)C)cc3)nc3cc(=O)[nH]n23)cc1C | 58%
Cn1c(SCCC(=O)O)nc2ccccc21 | 83%
COc1ccc(NC(=O)c2oc3c(c2C)-c2nn(Cc4ccccc4Cl)cc2CC3)cc1OC | 53% (active)
Cc1cc2n(n1)CCCN2C(=O)Nc1cccc(C)c1C | 73%
Cc1cc(C)c2oc(C(=O)Nc3ccc(S(=O)(=O)N4CCC(C)CC4)cc3)cc(=O)c2c1 | 48%
CCC(C(=O)NCc1ccccc1OC)n1nc(C)n2c(cc3occc32)c1=O (stereo not given) | 80%
CC(C)c1cnc2c(c1SCC(=O)NCc1ccccc1)c(=O)n(C)c(=O)n2C | 77%
CCOc1ccc(N(C(=O)Cn2nnc3ccccc32)C(C(=O)NCc2ccccc2)c2ccc(OC)cc2)cc1 (stereo not given) | 52%
COc1ccc(NC(=O)Nc2nnc(N(C)C3CCCCC3)s2)c(OC)c1 | 70%
CC1=C(c2ccc(C)c(C)c2)S(=O)(=O)N=C1N1CCC(C(=O)N2CCC(C(N)=O)CC2)CC1 | -2% (active)
Cc1cccc(OC(=O)c2cc(-c3ccc4c(c3)OCCO4)on2)c1C | -1% (active)
CCCNC(=O)Cn1c(=O)n(CC2CCC(C(=O)NC)CC2)c(=O)c2sccc21 (stereo not given) | 87%
CCOc1ccc(NC(=O)c2nn(C)c3c2CS(=O)(=O)c2ccccc2-3)cc1 | 60%
